We go through 59 sequences from paper PMC5515408, “Sequence-specific DNA binding by MYC/MAX to low-affinity non-E-box motifs”.

Whole data set: some 4,500 sequences, median “log2 normalized fluorescence” near -0.34, cut for the highest 2% near 3.3. The list comes from a sample in which the highest values are over-represented; it also holds similar and randomly drawn sequences.

Sequence of MAX:MAX (p21) (P61244 other isoform, or with tags, fused parts or gaps): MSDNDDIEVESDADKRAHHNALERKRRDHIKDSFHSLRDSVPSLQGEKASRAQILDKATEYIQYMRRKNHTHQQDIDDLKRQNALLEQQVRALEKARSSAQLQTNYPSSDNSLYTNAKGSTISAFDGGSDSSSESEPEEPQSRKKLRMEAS

The assay addresses MAX:MAX (p21) (human, UniProt P61244-2 1-151). The assay can be described thus: protein-binding microarray (anti-MAX antibody); PBM: 15 mM Tris-HCl pH 7.5, 100 mM KCl, 0.075% NP40, 7.5 mM beta-mercaptoethanol, 375 ng/ul BSA, 8 ng/ul poly(dA-dT):(dA-dT), 550 ng complex, 60 min, room tempe; high values mean tight binding. As to conditions: protein: recombinant; tags: 6xHis; chain copies: 2; label: 3' end of printed strand (linker) attached to glass slide; dsDNA, one strand shown. In short, it runs like this:
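For each of ~5000 unique double-stranded 12-nt sequences, spotted in triplicate on a custom Agilent glass array, binding of His-tagged human MYC:MAX or MAX:MAX dimers is reported as log2 normalized fluorescence. The dimers (550 ng, E. coli-expressed) were incubated for 60 min at room temperature in Tris-KCl buffer, pH 7.5, with NP40, BSA and poly(dA-dT) competitor. Detection used anti-MAX and secondary antibodies with a 543 nm scan.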
For “CCGGCTGACACACGGTCTTAATAGCTAAGATTACTATATCGACG”, the binding signal was 1.84 log2 normalized fluorescence. Under “CCGGCATACACTTGGTATTAATAGCTAAGATTACTATATCGACG” stands 1.54 log2 normalized fluorescence; under “CCGGCTGACGGCCCGTATTAATAGCTAAGATTACTATATCGACG”, -0.704 log2 normalized fluorescence; under “CCGGCTGAAACTCGGTATTAATAGCTAAGATTACTATATCGACG”, -0.697 log2 normalized fluorescence.

“CCGGCTGACAAAGTGTATTAATAGCTAAGATTACTATATCGACG”: the binding signal was -0.349 log2 normalized fluorescence.

“CCGGCTGAGGGTGCGTATTAATAGCTAAGATTACTATATCGACG”: the binding signal is 0.326 log2 normalized fluorescence. Under “CCGGCTAGCACGTGTTTTTAATAGCTAAGATTACTATATCGACG” stands 3.52 log2 normalized fluorescence; under “CCGGCTGCCGCGTGGTATTAATAGCTAAGATTACTATATCGACG”, 3.21 log2 normalized fluorescence; under “CCGGCTGACACGTGAGATTAATAGCTAAGATTACTATATCGACG”, 3.29 log2 normalized fluorescence. Take “CCGGCTGACCCATGGTTTTAATAGCTAAGATTACTATATCGACG”: the binding signal is 2 log2 normalized fluorescence. Regarding “CCGGCTGACACGTGCCCTTAATAGCTAAGATTACTATATCGACG”, the binding signal was 3.16 log2 normalized fluorescence. With “CCGGCTTACACGTGGTCTTAATAGCTAAGATTACTATATCGACG”, the binding signal was 3.19 log2 normalized fluorescence. Under “CCGGCTAACACGTGATATTAATAGCTAAGATTACTATATCGACG” stands 3.18 log2 normalized fluorescence; under “CCGGCTGACACAGGGTATTAATAGCTAAGATTACTATATCGACG”, 0.747 log2 normalized fluorescence. As for “CCGGCCGACACGCGGTATTAATAGCTAAGATTACTATATCGACG”, the figure is 2.86 log2 normalized fluorescence.

In the case of “CCGGCTGACGCAGGGTATTAATAGCTAAGATTACTATATCGACG”, the binding signal is -0.104 log2 normalized fluorescence. On to “CCGGCTGACAATGGGTATTAATAGCTAAGATTACTATATCGACG”, for which the binding signal is 0.0164 log2 normalized fluorescence. As for “CCGGCTGAGACACTGTATTAATAGCTAAGATTACTATATCGACG”, the figure is -0.484 log2 normalized fluorescence.

Regarding “CCGGCTGACACGTAGCATTAATAGCTAAGATTACTATATCGACG”, the binding signal is 1.7 log2 normalized fluorescence.

In the case of “CCGGCTAACACGTAGTATTAATAGCTAAGATTACTATATCGACG”, the binding signal was 1.92 log2 normalized fluorescence.

For the sequence “CCGGCTCACACGTGATATTAATAGCTAAGATTACTATATCGACG”, the binding signal is 3.31 log2 normalized fluorescence.

Turning to “CCGGCGGACTCGTGGTATTAATAGCTAAGATTACTATATCGACG”, the binding signal was 3.3 log2 normalized fluorescence. Regarding “CCGGCTGAAGGCGCGTATTAATAGCTAAGATTACTATATCGACG”, the binding signal was -0.33 log2 normalized fluorescence. Under “CCGGCTCAGACGTGGTATTAATAGCTAAGATTACTATATCGACG” stands 1.39 log2 normalized fluorescence; under “CCGGCTGACACGTGATGTTAATAGCTAAGATTACTATATCGACG”, 3.13 log2 normalized fluorescence; under “CCGGCTTTCACTTGGTATTAATAGCTAAGATTACTATATCGACG”, -0.636 log2 normalized fluorescence. “CCGGCCTGCACGTGGTATTAATAGCTAAGATTACTATATCGACG”: the binding signal was 3.26 log2 normalized fluorescence.

As for “CCGGCTGACATAGCGTATTAATAGCTAAGATTACTATATCGACG”, the binding signal was -0.366 log2 normalized fluorescence. Turning to “CCGGCTGACAGACCGTATTAATAGCTAAGATTACTATATCGACG”, the binding signal was 0.179 log2 normalized fluorescence. “CCGGCAGACACGTGATCTTAATAGCTAAGATTACTATATCGACG”: the binding signal was 3.05 log2 normalized fluorescence. On to “CCGGCTAACACGAGGTATTAATAGCTAAGATTACTATATCGACG”, for which the binding signal is 3.28 log2 normalized fluorescence.

For the sequence “CCGGCTGAGGAACCGTATTAATAGCTAAGATTACTATATCGACG”, the binding signal is -0.709 log2 normalized fluorescence. For “CCGGCCGACGCGTGGTATTAATAGCTAAGATTACTATATCGACG”, the binding signal was 3.33 log2 normalized fluorescence. As for “CCGGCTGAGGGTTCGTATTAATAGCTAAGATTACTATATCGACG”, the figure is -0.732 log2 normalized fluorescence; as for “CCGGCTGAGGCGCAGTATTAATAGCTAAGATTACTATATCGACG”, -0.509 log2 normalized fluorescence. Take “CCGGCTGCCCCGTGGTATTAATAGCTAAGATTACTATATCGACG”: the binding signal was 2.88 log2 normalized fluorescence. Regarding “CCGGCTGTCACGTGATATTAATAGCTAAGATTACTATATCGACG”, the binding signal was 3.2 log2 normalized fluorescence.

For the sequence “CCGGCGAACACGTGGTATTAATAGCTAAGATTACTATATCGACG”, the binding signal is 3.34 log2 normalized fluorescence.

Consider “CCGGCAGACACGCGATATTAATAGCTAAGATTACTATATCGACG”, for which the binding signal was 2.93 log2 normalized fluorescence.

Regarding “CCGGCCCGCACGTGGTATTAATAGCTAAGATTACTATATCGACG”, the binding signal is 3.03 log2 normalized fluorescence. Take “CCGGCCCGCCAAAGCATTTAATAGCTAAGATTACTATATCGACG”: the binding signal is 0.154 log2 normalized fluorescence.

Take “CCGGCAGACACGTGTTATTAATAGCTAAGATTACTATATCGACG”: the binding signal is 3.42 log2 normalized fluorescence. As for “CCGGCCGACACGTGGGCTTAATAGCTAAGATTACTATATCGACG”, the binding signal is 3.29 log2 normalized fluorescence. With “CCGGCTAACACGTGGTTTTAATAGCTAAGATTACTATATCGACG”, the binding signal was 3.27 log2 normalized fluorescence. Consider “CCGGCTGAACGTACGTATTAATAGCTAAGATTACTATATCGACG”, for which the binding signal is -0.307 log2 normalized fluorescence. Regarding “CCGGCTGACCACAAGTATTAATAGCTAAGATTACTATATCGACG”, the binding signal is 1.12 log2 normalized fluorescence. As for “CCGGCCGCGACGTGGTATTAATAGCTAAGATTACTATATCGACG”, the figure is 2.79 log2 normalized fluorescence; as for “CCGGCTGACATTCAGTATTAATAGCTAAGATTACTATATCGACG”, 0.265 log2 normalized fluorescence; as for “CCGGCTGACTCCGCGTATTAATAGCTAAGATTACTATATCGACG”, -0.516 log2 normalized fluorescence. As for “CCGGCAGACACGTGGTATTAATAGCTAAGATTACTATATCGACG”, the binding signal was 3.08 log2 normalized fluorescence. As for “CCGGCTGACACGTGGCCTTAATAGCTAAGATTACTATATCGACG”, the figure is 3.37 log2 normalized fluorescence; as for “CCGGCTGACACGTGTTATTAATAGCTAAGATTACTATATCGACG”, 3.29 log2 normalized fluorescence; as for “CCGGCTGACACGTGCGGTTAATAGCTAAGATTACTATATCGACG”, 3.31 log2 normalized fluorescence.

Take “CCGGCTGACTAATGGTATTAATAGCTAAGATTACTATATCGACG”: the binding signal was -0.355 log2 normalized fluorescence.

Regarding “CCGGCTGGCACGTGGTTTTAATAGCTAAGATTACTATATCGACG”, the binding signal is 3.33 log2 normalized fluorescence. As for “CCGGCTGACACGTTGGATTAATAGCTAAGATTACTATATCGACG”, the figure is 3.03 log2 normalized fluorescence; as for “CCGGCTGAATGACCGTATTAATAGCTAAGATTACTATATCGACG”, 0.107 log2 normalized fluorescence.

Take “CCGGCACTCACGTGGTATTAATAGCTAAGATTACTATATCGACG”: the binding signal is 3.13 log2 normalized fluorescence. With “CCGGCTGATCAGAGGTATTAATAGCTAAGATTACTATATCGACG”, the binding signal was -0.421 log2 normalized fluorescence.
